These results are taken from PubChem BioAssay AID1947 (The Scripps Research Institute Molecular Screening Center, 2009).

Screen size: about 300,000 compounds; about 990 (0.33%) were called active. What follows is part of a selection rich in actives, with near analogues and random picks from the rest. Values without a mark were called inactive.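 The calls were made as follows: active = inhibition above the screen mean inhibition plus 3 SD, computed separately per campaign (cut at about 18% in these data); inactive = the rest.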

In the assay the test system is Fam108B (ABHD17B) serine hydrolase [Mus musculus]. Description: mouse Fam108B serine hydrolase inhibitors, primary screen, counter-screen for RBBP9 inhibitor project, biochemical, fluorescence polarization (AID 1947).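 Also: inhibitors lower polarization as less probe binds the enzyme.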 The settings on record: recombinant Fam108B, FP-Rh probe fluorescence polarization; at 9.51 µM; active compounds read high.
Take `O=C(COc1ccccc1)Nc1nonc1NC(=O)COc1ccccc1`: the inhibition is -1.87%. The figure for `CCn1cc(CN2CCCC(CNS(=O)(=O)Cc3ccccc3)C2)cn1` (stereo unspecified) is -2.99%; for `COc1ccc2nc(NC(=O)c3ccc(Br)s3)sc2c1` it is -2.97%. With `N=C1C(=O)OCC1c1ccccc1NC(=O)CN1CCCCC1` (stereo unspecified) the figure was -3.29%; with `O=C(NCc1ccccn1)c1ccc2nc(-c3ccco3)c(-c3ccco3)nc2c1`, 39.1% (active); with `CCc1ccccc1N1CN(Cc2ccco2)CNC1=S`, -2.75%. The figure for `Cc1cc(C)cc(C(=O)NC2C(=O)N3C(C(=O)O)=C(CSc4nnc(C)s4)CSC23)c1` (stereo unspecified) is 0.52%; for `COc1cc(OC)cc(C(=O)NCCSCc2ccc(Cl)cc2)c1` it is -2.49%. For the compound `O=C(CSc1nnc(C2CC2)n1Cc1ccccc1)Nc1cccnc1Cl`, the inhibition is 1.49%. As for `CCOc1ccc2nc(/N=C/c3nc(-c4ccccc4)oc3O)sc2c1`, the inhibition is 5.88%. With `CN(C)C(=O)c1cccn(Cc2cccc(C(F)(F)F)c2)c1=O` the figure was 0.5%; with `COc1ccc(-c2csc3nc(-c4ccccc4F)oc(=O)c23)cc1OC`, 21.9% (active). The figure for `CC1=CC2=NC(=O)CC(C)(C(=O)N(CC(=O)NC(C)(C)C)Cc3ccccc3)N2C=C1` (stereo unspecified) is 0.82%. With `Cc1cc(C)cc(C(=O)N(CCc2ccccc2)C2=CC3CCC(C2)N3C)c1` (stereo unspecified), the inhibition was -0.23%.

Turning to `CC(=O)Nc1cccc(-c2csc(Nc3cccc(C)n3)n2)c1`, the inhibition is 5.89%. With `Cc1nc([N+](=O)[O-])c(NCCCO)n1Cc1ccccc1` the figure was 1.87%; with `O=C(NNc1c2ccccc2nc2ccccc12)c1cc2ccccc2cc1O`, 71.8% (active); with `C=CCNC(=O)CSc1nc2scc(-c3ccco3)c2c(=O)n1CC=C`, -0.48%. With `Cc1ccc(C2Nc3cccc4cccc(c34)N2)cc1` the figure was 10.3%; with `CO/N=C/c1ccc(N2CCN(C(=O)c3cccc(Cl)c3)CC2)c([N+](=O)[O-])c1`, 4.08%; with `COc1ccc(Nc2ncc(C(=O)N3CCN(c4ccccc4OC)CC3)c3ccccc23)cc1`, 5.14%.

With `Cc1c(C(=O)N2CCCc3ccccc32)sc2nc(-c3ccccc3)cn12`, the inhibition was 2.92%. The figure for `COc1ccc(NC(=S)SC)cc1OC` is 2.25%. Regarding `Cc1cccc2cc3c(N)c(C(=O)N4CCCc5ccccc54)sc3nc12`, the inhibition was 18.9% (active). The figure for `O=C(CNC(=O)c1ccccc1F)c1ccc(Br)cc1` is 0.62%; for `Cn1c(=O)c2c(ncn2CC(COCc2ccccc2Cl)OCc2ccccc2Cl)n(C)c1=O` (stereo unspecified) it is 2.8%. The figure for `Cc1nn(Cc2ccccc2)c2c1C(c1ccccc1)C(C#N)=C(N)O2` (stereo unspecified) is 4.14%. With `c1ccc(C2=Nc3cccc4cccc(c34)N2)cc1` the figure was 31.5% (active).

Take `COc1ccc(OC)c(Nc2nc(-c3ccc(O)c(O)c3)cs2)c1`: the inhibition was 20.1% (active). With `Cc1cccc(N=Nc2c(C)[nH]n(-c3ccccc3)c2=O)c1` the figure was 4.19%. Turning to `C=CCn1c(SCc2csc(C)n2)nc2scc(-c3ccc(C)o3)c2c1=O`, the inhibition is 0.24%.

With `C/C=C/C(=O)Nc1ccc(N2CCN(c3ccc(C(F)(F)F)cn3)CC2)nc1`, the inhibition was 8.22%. Regarding `O=C(C/C(=N\NC(=O)c1ccccc1Br)C(F)(F)F)c1cccs1`, the inhibition was 1.64%.

With `CC(=O)NC1=NN(C(C)=O)C(C)(c2ccc(Cl)s2)S1` (stereo unspecified), the inhibition is -2.49%.

Regarding `Cc1ccccc1NC(=O)CSC1=NCCN1`, the inhibition was -0.3%. Take `COCCNC(=O)c1ccccc1NS(=O)(=O)c1ccc(C)c([N+](=O)[O-])c1`: the inhibition is -2.57%. With `Cc1cc(=O)oc2c3c(cc(OCC(=O)NCc4ccccn4)c12)OC(C)(C)CC3` the figure was -1.76%; with `COc1ccc(OCc2nnc3n2N=C(c2ccccc2)C(CC(=O)O)S3)cc1` (stereo unspecified), -0.94%. The figure for `COc1cccc(C2Nc3cccc4cccc(c34)N2)c1` is 23% (active); for `O=C(COC(=O)/C=C/c1cn(-c2ccccc2)nc1-c1cccnc1)Nc1ccc(Cl)cc1Cl` it is -13.2%.

With `Cc1ccc(-n2ncc3c(=O)n(-c4ccc(C)c(C)c4)c(-c4ccco4)nc32)cc1`, the inhibition is -5.3%. The figure for `CCC(=O)Nc1cccc(C2=NOC3(C2)C[C@@H](C(N)=O)N(C(=O)c2cc([N+](=O)[O-])cc([N+](=O)[O-])c2C)C3)c1` (stereo partly specified) is 3.54%. With `C=C1C2C[C@H](O)C(C)(C)[C@@]2(O)[C@H](O)C[C@]23C[C@@](C)(O)[C@H](CC[C@H]12)[C@H]3O` (stereo partly specified) the figure was -4.05%; with `COc1cccc(C(=O)N2CCC(n3nccc3NC(=O)C3CCOC3)CC2)c1` (stereo unspecified), 5.08%. Regarding `CC(=O)Nc1ccc(NC(=O)CSc2ncnc3c2cnn3Cc2ccccc2)cc1`, the inhibition is 1.73%. Regarding `CC(/C=N/NC(=O)c1ccncc1)=C\c1ccco1`, the inhibition was -1.58%. The figure for `C=CCn1c(=S)[nH]c2scc(-c3ccco3)c2c1=O` is 18.5% (active); for `Cc1ccc(NS(=O)(=O)c2ccc(N/N=C/c3ccccc3OCC(=O)O)c([N+](=O)[O-])c2)c(C)c1` it is 26.5% (active); for `Fc1cccc(Cl)c1CSc1ccc(-c2ccco2)nn1` it is -2.56%. The figure for `CC(C)(C)C(=O)OCc1nc(-c2ccc(O)c(O)c2)cs1` is -1.7%. The figure for `CC(=O)Cn1cnc2c(cnn2-c2ccccc2)c1=O` is 4.35%; for `COc1ccc(C)cc1S(=O)(=O)NCCc1ccccc1` it is 1.15%. Take `Cc1cc(C)cc(OCC(=O)NC(C)c2ccccc2)c1` (stereo unspecified): the inhibition is -2.91%.

With `COc1ccc(NC(=O)CCCN2C(=O)C(c3ccccc3)Oc3cccnc32)cc1` (stereo unspecified), the inhibition is -1.86%. On to `COc1ccc2oc(C(=O)N(CC(C)C)C3CCS(=O)(=O)C3)c(C)c2c1` (stereo unspecified), for which the inhibition was 3.82%. With `O=C(CN(Cc1ccccc1)C(=O)CCC(=O)Nc1ccccn1)NCCc1ccccc1` the figure was 0.27%; with `COCCNC(=O)Nc1ccc2nc(-c3ccco3)c(-c3ccco3)nc2c1`, 63.8% (active). For `O=C(OCC1OC(Oc2ccc(O)cc2)C(O)C(O)C1O)c1ccccc1` (stereo unspecified), the inhibition was -4.47%.

For the compound `Cc1ccc([C@@H]2CC=C(C(=O)O)[C@H](c3cccc(Cl)c3)N2S(=O)(=O)c2ccc(C)cc2)cc1`, the inhibition was -3.66%. The figure for `Cc1ccc(N/C(N)=N/c2nc(C(F)(F)F)cc(C(F)(F)F)n2)cc1` is -3.46%; for `Cc1ccccc1N1CC(C(=O)Nc2nnc(SCCC3OCCO3)s2)CC1=O` (stereo unspecified) it is 5.32%. On to `S=C(Nc1ccc2c(c1)OCO2)N1CCCC1`, for which the inhibition was -2.94%.

On to `O=C(CN1CCN(c2ccc(O)cc2)CC1)Nc1cc(S(=O)(=O)N2CCOCC2)ccc1Cl`, for which the inhibition was 1.19%. The figure for `O=c1cc(O)nc(SCc2ccccc2Cl)[nH]1` is -1.05%; for `COc1c(F)c(F)c(-c2csc(N)n2)c(F)c1F` it is 2.83%; for `Cc1ccccc1NC(=O)c1cc(S(=O)(=O)Nc2cccc(C(=O)O)c2)ccc1Cl` it is -0.84%. For the compound `Cc1cc(C)cc(NC(=O)NCc2ccccn2)c1`, the inhibition is -2.47%. The figure for `CCCCC(=O)Nc1nc(C)c(-c2csc(Nc3ccc(Cl)cc3)n2)s1` is 20.4% (active); for `CC1=NN(C(N)=S)C(=O)C1N=Nc1cc(Cl)ccc1Cl` (stereo unspecified) it is 1.09%; for `COc1ccc(N2CC(C(=O)NCCN3C(=O)S/C(=C\c4cccnc4)C3=O)CC2=O)c(OC)c1` (stereo unspecified) it is 65.4% (active). With `COCCN1CCn2c(nc3cc(NS(C)(=O)=O)ccc32)C1` the figure was 2.47%; with `Cc1nc2scc(-c3cccs3)c2c(=O)n1N`, 7.81%; with `CC(=O)Nc1ccc(NC(=O)CSC2=NS(=O)(=O)c3ccccc3N2)cc1`, 0.2%. For `O=C(Nc1ccc(-c2csc(Nc3cccc(C(F)(F)F)c3)n2)cc1)c1cccc(C(F)(F)F)c1`, the inhibition is 37.3% (active). The figure for `COc1ccc(-c2nc(CS(=O)CC(=O)NCc3ccccc3)c(C)o2)cc1OC` (stereo unspecified) is 0.72%; for `C/C(=C\c1ccco1)C1Nc2cccc3cccc(c23)N1` it is 18.5% (active); for `COc1ccccc1CN1CCNC(=O)C1CC(=O)N(C)CC1CCOCC1` (stereo unspecified) it is 1.34%. The figure for `Cc1c(C(=O)N2CCCc3ccccc32)oc2ccccc12` is 0.38%; for `Cc1cc(/C=N/NC(=O)c2cccnc2)c(C)n1CC(C)C` it is 0.13%. The figure for `COc1ccc2nc(NC(=O)NC3CCCCC3)sc2c1` is 4.3%; for `CCOc1ccc(NC(=O)COc2ccc(S(=O)(=O)N3CCCC3)cc2)cc1` it is -2.57%; for `NS(=O)(=O)c1ccc(CCNC(=O)c2nc(CS(=O)(=O)c3ccc(Cl)cc3)no2)cc1` it is 1.62%. Take `O=C(CCC(=O)n1ncc2ccccc21)NCc1ccccc1Cl`: the inhibition was 0.79%. With `Cc1ccc(C2C3=C(Nc4[nH]n(-c5ccccc5)c(=O)c42)c2ccccc2C3=O)cc1` (stereo unspecified) the figure was 34.1% (active). With `O=C(NN=C1CCC(=NNC(=O)c2cccnc2)CC1)c1cccnc1` the figure was -0.8%; with `CC(C)Nc1ccc(-n2nc3ccccc3[n+]2[O-])cc1`, 1.5%. The figure for `O=c1[nH]c(SCc2ccccc2)nnc1-c1ccccc1` is -0.14%.

`COc1ccccc1C1=Nc2cccc3cccc(c23)N1`: the inhibition was 6.45%. With `Cc1[nH]n(C(N)=S)c(=O)c1N=Nc1ccc(Cl)cc1Cl` the figure was 20.8% (active); with `CCOC(=O)c1c(CC(C)C)csc1/N=C/C1=C(O)CCCC1=O`, -3.29%. With `Cc1cc(-c2csc(N)n2)c(C)n1Cc1ccccc1` the figure was 1%.
